The source of these data is ChEMBL document CHEMBL1201862, “PubChem BioAssay data set” (2004).

Screen size: about 48,000 sequences; about 6,100 (13%) were called active. Rule as the data show it: active = GI50 up to about 1.1 µM and inactive = higher. Shown is part of a subset that was picked to be rich in actives. Potency and affinity values are given separately.

As usually defined, the GI50 is the concentration giving 50% growth inhibition. High values mean lower sensitivity of the cells, low ones greater sensitivity of the cells.

The assay deals with SR.
The substance CISPLATIN, CHEMBL11359 had a GI50 of 0.618 µM. The substance “[Bis(aminomethyl)tetramethylenesilane]tetrachloropaltinum(IV), CHEMBL2146189” returned a GI50 of 0.499 µM. In turn, “[Bis(aminomethyl)pentamethylenesilane]tetrachloropaltinum(IV), CHEMBL2146204” had a GI50 of 0.422 µM. Next, “[Bis(aminomethyl)pentamethylenesilane]dichloropaltinum(II), CHEMBL2146202”: 1.49 µM; “mu-(1,7-nanodiamine-N,N')bis-(cis-aminedichloroplatimum (II)), CHEMBL2146215”: 2.78 µM. The substance “[Bis(aminomethyl)dimethylsilane]tetrachloroplatinum(IV), CHEMBL2146190” showed a GI50 of 3.44 µM. “[Bis(aminomethyl)tetramethylenesilane]dichloropaltinum(II), CHEMBL2146205”: halving of growth (GI50) required 3.52 µM. In turn, “[Bis(aminomethyl)diethylsilane]tetrachloroplatinum(IV), CHEMBL2146203” displayed a GI50 of 0.382 µM.
